This is a sample that favours compounds with a hit; in the whole collection about 1.7% have one here.
HUVEC tox TNFa: toxic to HUVEC cells under TNF alpha stimulation; HUVEC TNFalpha-stimulated, Hoechst cell count, imaging; cell count reduction, % at 2 µM; 0.17% of 93,000 active;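 active = cell count reduction exceeding the screen mean by over 5 SD, scaled to untreated wells per plate, cut at about 78% in these data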;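 note: cells counted after 24 h of TNF alpha exposure following the 1 h pretreatment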
IL1B cytotox: toxic to HUVEC cells under IL-1B stimulation. HUVEC cell count loss, Hoechst imaging, IL-1B stimulated. cell count reduction, % at 2 µM. 0.41% of 94,000 active. AID 845;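 active = cell count reduction more than 3 SD above the screen-wide mean, cut at about 70% in these data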
IL1B NFkB pot: enhances IL-1B driven NFkB nuclear translocation; HUVEC IL-1B NFkB p65 nuclear translocation imaging; activation, % at 2 µM; 0.3% of 94,000 active; AID 819;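 active = activation above 40%, about the mean plus 3 SD, also judged a hit on visual image review; inconclusive = activation above 40% but not a hit on visual review; inactive = activation not above 40% and no visual hit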;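 note: percent activation is computed from the nuclear over cytoplasmic p65 intensity ratio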
VCAM1 TNFa inh: reduces TNF alpha induced VCAM1 expression in HUVEC | HUVEC TNFa-induced VCAM-1 immunofluorescence, high-content imaging | 0.48% of 95,000 active | inhibition, % at 2 µM;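 active = inhibition above the batch mean plus 3 SD, with images confirmed as a hit by eye, cut at about 37% in these data; inconclusive = inhibition above that limit but hit not confirmed in images; inactive = inhibition not above that limit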
E-sel TNF inh: blocks E-selectin expression induced by TNF alpha. HUVEC TNFa-induced E-selectin immunofluorescence, high content. inhibition, % at 2 µM. 0.71% of 120,000 active. AID 1246;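 active = inhibition above the batch mean plus 3 SD, and confirmed as a hit on visual image review, cut at about 43% in these data; inconclusive = passes the inhibition cutoff but fails visual image review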
IL1B NFkB inh: blocks IL-1B driven NFkB nuclear translocation in HUVEC cells; HUVEC IL-1B NFkB p65 nuclear translocation imaging; 0.43% of 94,000 active; inhibition, % at 2 µM; AID 796;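 active = inhibition above about 30% together with a positive call from visual inspection of the well image, limit read from the data; inconclusive = inhibition above a set limit but visual check negative; inactive = inhibition not above a set limit, visual check negative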;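 note: nuclear over cytoplasmic p65 intensity ratio measured by imaging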
Numbers stand for hits; 0 = inactive; ? = inconclusive; - = no result shown.

SMILES	HUVEC tox TNFa	IL1B cytotox	IL1B NFkB pot	VCAM1 TNFa inh	E-sel TNF inh	IL1B NFkB inh
Cc1nnc(SCC(=O)N2CC(=O)Nc3ccccc32)n1C	0	0	0	0	64.0	0
CC1CCN(S(=O)(=O)c2ccc(NC(=O)CSc3ncccc3C(=O)O)cc2)CC1	-	-	-	-	62	-
Clc1ccc(OCc2nn3c(-c4ccncc4)nnc3s2)cc1	0	0	46	0	0	0
CCOC(=O)N1CCC(Nc2nc3ccccc3nc2NS(=O)(=O)c2ccc(Cl)cc2)CC1	0	0	0	0	0	0
CCOC(=O)c1cc2c(ccn2C)n1CC(=O)N1CCCC(C)C1 (stereo unspecified)	0	0	0	0	0	0
O=S1(=O)N=C2CCCCCN2C(c2ccncc2)N1 (stereo unspecified)	0	0	0	0	0	0
Cn1c(Sc2ccc(C(F)(F)F)cc2[N+](=O)[O-])nnc1-c1ccccc1	0	0	0	0	0	0
C/C(=N\Nc1cc(-c2ccccc2)nc(-c2ccccc2)n1)c1ccc(O)c(C)c1	-	-	-	-	80	-
COc1ccc(NS(=O)(=O)c2cccc(-c3nnc(-c4ccccc4)o3)c2)cc1	0	0	0	0	0	0
Cc1cccc(-n2nnnc2SCc2csc(-c3ccccc3)n2)c1	87.9	0	0	0	0	0
O=C(O)c1ccc(-c2ccccc2Cl)o1	-	0	0	-	0	0
CCOC(=O)N1CCC(NC(=O)CN2C(=O)CSc3ncccc32)CC1	-	-	-	-	0	-
Cc1ccc(C(=O)c2c(NC(=O)c3ccccc3C)sc(C)c2C)cc1	0	0	0	0	100	0
COc1ccc(C(C)=O)cc1CSC(=N)N	-	-	-	-	0	-
CCn1c2ccccc2c2cc(/C(C)=N/O)ccc21	0	0	0	0	0	0
Cc1ccccc1C(=O)c1cccn1CC(=O)NCc1ccco1	0	0	0	0	62	0
O=C(CCl)Nc1cc(-c2ccccc2)nn1-c1ccccc1	0	88	0	0	0	0
CCc1c(C)nc2ncnn2c1N1CCC(C(=O)N2CCN(c3ccc(F)cc3)CC2)CC1	0	0	0	0	55	0
CC(=O)Nc1ccc(S(=O)(=O)N2C3CCCC2CC(NC(=O)C2CCCCC2)C3)cc1 (stereo unspecified)	0	0	0	0	0	0
NC(=O)NOCc1ccccc1	-	-	-	-	68	-
CCCn1c(SCC(=O)NC2CCCCC2C)n[nH]c1=O (stereo unspecified)	0	0	0	0	0	0
CN1C(=O)CC(C(=O)O)SC1=Nc1ccc(F)cc1 (stereo unspecified)	0	0	0	0	0	0
CC1(C)CSC(=S)N1S(=O)(=O)c1ccccc1	0	0	0	0	0	0
COc1cc2c(cc1NC(=O)Nc1ccccc1)oc1ccccc12	0	0	0	0	99.8	0
Cc1csc(NC(=O)CSc2nnc(CCNC(=O)c3cccs3)n2C)n1	0	89	0	0	0	99
SMILES	HUVEC tox TNFa	IL1B cytotox	IL1B NFkB pot	VCAM1 TNFa inh	E-sel TNF inh	IL1B NFkB inh
CCOC(=O)C1=C(C)NC(C)=C(C(=O)OCC)C1c1sccc1C	0	0	0	0	0	0
COc1ccc(NC(=O)Cc2c(Cl)cccc2Cl)cn1	-	-	-	-	0	-
COC(=O)Nc1nnc(CCc2ccccc2)s1	0	0	0	0	0	0
CCCOC(=O)C1=C(C)NC2=C(C(=O)CC(C)(C)C2)C1c1ccc(N(C)C)cc1 (stereo unspecified)	0	0	0	0	0	0
C/C(=C\c1ccccc1)CN1CCC(C(=O)N2CCC(C)CC2)CC1	0	0	46	0	0	0
Cc1cc(C)n2nc(SCC(=O)N/N=C/c3cccc(Br)c3)nc2n1	0	0	136	0	0	0
Cc1cc(C(=O)NN=C2C3CC4CC(C3)CC2C4)c2ccccc2n1	0	0	0	52.3	0	0
O=C(Nc1ccc2c(c1)OCO2)C1COc2ccccc2O1 (stereo unspecified)	0	0	0	0	0	0
CC1CCc2c(sc(NC(=O)C(=O)NCc3ccco3)c2C#N)C1 (stereo unspecified)	0	0	42	0	0	0
CCN(CC)Cc1nc2c(c(=O)[nH]1)C1(CCCCC1)Cc1ccccc1-2	-	90	0	0	0	0
CCOc1ccc(S(=O)(=O)Nc2cc(OC)ccc2OC)cc1	0	0	0	59	-	0
Cc1cc2nnc(SC3CCCCN(C(=O)c4ccc(F)cc4)C3=O)n2c2ccccc12 (stereo unspecified)	0	0	0	0	0	0
O=C(c1ccco1)N1CCN(c2nc(C(F)(F)F)nc3c2nnn3Cc2ccccc2)CC1	0	0	41	0	0	0
NNC(=O)c1cc2c(N3CCC(Cc4ccccc4)CC3)ncnc2s1	-	-	-	-	0	-
CC(C)N(CCc1ccncc1)C(=O)Nc1ccc(Cl)c(Cl)c1	0	0	43	0	0	0
O=C(NCN1CCCCC1)c1cnccn1	0	90	0	0	0	0
CCCCC(CC)CNC(=O)C1CC=CCC1C(=O)O (stereo unspecified)	-	-	-	-	0	-
COCCN1CN(S(=O)(=O)c2ccccc2)c2nc3ccccc3nc21	-	0	0	-	63	0
CCCn1c(CN2CCN(c3cccc(Cl)c3)CC2)nc2c1c(=O)n(C)c(=O)n2C	0	0	0	0	62	0
NC(=O)CN(c1ccc(Cl)cc1)S(=O)(=O)c1ccccc1	-	-	-	-	0	-
CCOC(=O)c1[nH]c(C)c(C(=O)N2CCc3ccccc32)c1C	0	0	100	54	0	0
CCCCC(=O)NC(c1ccc([N+](=O)[O-])cc1)c1c(O)ccc2ccccc12 (stereo unspecified)	-	-	-	-	0	-
CCN(CC)C(=O)CN(c1ccc(Cl)cc1)S(=O)(=O)c1ccccc1	100.0	0	0	?	0	0
CCC(C(=O)N1CCc2cc(OC)c(OC)cc2C1)c1ccccc1 (stereo unspecified)	0	0	0	0	100	0
CCc1ccc(N2CC(C(=O)NCc3ccco3)CC2=O)cc1 (stereo unspecified)	0	0	0	0	0	0
SMILES	HUVEC tox TNFa	IL1B cytotox	IL1B NFkB pot	VCAM1 TNFa inh	E-sel TNF inh	IL1B NFkB inh
COc1ccc(N2C(C)=CS/C2=C(/C#N)c2nnc(N3CCOCC3)n2-c2ccccc2)cc1	0	0	46	0	-	0
CCCCCCCC1CC(/C(C)=N/NC(N)=O)OC1=O (stereo unspecified)	-	-	-	-	0	-
[O-][n+]1c2c(c3c4non(O)c4ccc31)CCCC2	0	88	0	0	0	0
CCOc1ccc(NC(=O)c2nn(-c3ccc(OC)cc3OC)c(=O)c3ccccc23)cc1	-	-	-	-	0	-
O=C(O)c1cccc(S(=O)(=O)NCC2CCCO2)c1 (stereo unspecified)	0	90	0	0	0	93
CCCC(=O)CN1C(=O)C2(OCCO2)c2ccccc21	-	-	-	-	0	-
O=C(NCCc1ccncc1)c1ccccc1F	0	0	0	0	0	0
COc1ccc(CNC(=O)CCc2c(C)nc3ncnn3c2C)cc1	0	0	0	0	-	0
c1ccc2c(c1)nc(NC1CCCCC1)c1nncn12	0	0	0	0	-	0
CC1CC(C)CN(C(=O)c2ccccc2Nc2ccc(SC(F)F)cc2)C1 (stereo unspecified)	0	0	0	0	0	0
COC(=O)c1cc(COc2ccc3c(c2)oc(=O)c2ccccc23)c(C)o1	0	0	0	0	0	0

Screens: PubChem, Columbia University Molecular Screening Center
